# Where “and” joins values, the source holds several entries; their conditions need not be identical. Equal entries are not always repeated. Values without a mark were called inactive. Calls of active or inactive are those of the source.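 How the source made its calls: active means inhibition at or above 50% relative to wild type and mutant plate controls; inactive means inhibition below 50%.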
# Assay: inhibitors of Chlamydomonas gravitaxis, primary screen, whole organism, Chlamydomonas reinhardtii, WT vs cilia-less mutant, absorbance, 96-well (AID 463189);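 further: 0% = wild type cc124 cells in DMSO and 100% = ciliumless bld1 mutant cells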
# Details: OD600 absorbance, 2 days, at 10 µM, stronger effect = higher value
row,Structure (SMILES),inhibition
1,Ic1ccccc1CNC1C2CCN(CC2)C1C(c1ccccc1)c1ccccc1 (stereo not drawn),75.8% (active)
2,Cc1ccc(S(=O)(=O)N[C@@H](CCCCN)C(=O)CCl)cc1,5.31%
3,NN=C(N)N,15.6% and 6.1%

# — PubChem BioAssay
